# Test results reported in PubChem BioAssay AID777 (Sanford-Burnham Center for Chemical Genomics, 2007).
# Out of some 96,000 compounds screened, about 19,000 (20%) were called active.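 The calls were made as follows: active = blocking of liver enzyme CYP2C9 beyond about 50% at 5 µM (limit read from the data); inactive = the rest.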 The list is a sample of the results.
# Molecular target: Cytochrome P450 2C9 (Homo sapiens) (UniProt P11712)
# Test: blockers of cytochrome P450 2C9 activity – biochemical, luminescence, ADME assay, primary screen (AID 777)
# Settings: CYP2C9 Supersomes, luciferin-H conversion, at 5 µM, active compounds read high
# Cytochrome P450 2C9 (Homo sapiens), sequence (P11712 whole entry, looked up): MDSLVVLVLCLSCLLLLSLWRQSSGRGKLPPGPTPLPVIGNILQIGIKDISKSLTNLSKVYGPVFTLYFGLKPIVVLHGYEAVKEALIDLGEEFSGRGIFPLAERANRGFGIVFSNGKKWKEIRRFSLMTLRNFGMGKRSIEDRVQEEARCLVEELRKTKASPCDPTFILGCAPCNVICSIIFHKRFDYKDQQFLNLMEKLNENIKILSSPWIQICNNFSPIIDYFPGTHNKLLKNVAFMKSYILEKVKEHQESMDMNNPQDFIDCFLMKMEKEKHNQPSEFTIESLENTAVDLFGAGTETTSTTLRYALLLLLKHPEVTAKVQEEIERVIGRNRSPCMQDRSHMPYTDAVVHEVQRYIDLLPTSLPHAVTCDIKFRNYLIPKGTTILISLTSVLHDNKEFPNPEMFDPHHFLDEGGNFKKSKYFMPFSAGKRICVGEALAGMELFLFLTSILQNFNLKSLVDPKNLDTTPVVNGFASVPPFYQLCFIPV
row,SMILES,inhibition
1,CCCCCn1c(=O)c(C(=O)Nc2c(C)n(C)n(-c3ccccc3)c2=O)c(O)c2ccccc21,25.9% (inactive)
2,CC1=C(C(=O)Nc2ccccc2)SCCO1,-1.2% (inactive)
3,CCC(=NCCCO)c1c(O)n(-c2ccc(OC)cc2)c(=O)[nH]c1=O,-2.8% (inactive)
4,CCC(=NCc1ccco1)c1c(O)n(Cc2ccccc2)c(=O)[nH]c1=O,35.4% (inactive)
5,COc1ccc(CCn2c(O)c(C=NC3CC3)c(=O)[nH]c2=O)cc1OC,16.5% (inactive)
6,CCOC(=O)c1c(N)n(CCN2CCOCC2)c2nc3ccccc3nc12,25.6% (inactive)
7,Cc1cc(OCc2cc(C(=O)O)oc2C)c2c3c(c(=O)oc2c1)CCCC3,22.2% (inactive)
8,CC(=O)N(C1=NCCCS1)c1ccccc1F,18.1% (inactive)
9,Cn1c(C(=O)N2CCC(C(=O)N3CCC4(CC3)OCCO4)CC2)cc2sccc21,-32.3% (inactive)
10,COC(=O)C(O)(c1ccc(NC(=O)c2ccco2)c(OC)c1)C(F)(F)F (stereo not given),75.9% (active)
11,Cc1ccc(P(=S)(c2ccc(C)o2)N2CCOCC2)o1,11% (inactive)
12,CCOC(=O)c1c(N)n(Cc2ccccc2)c2nc3ccccc3nc12,12% (inactive)
13,Cc1nc2ccccn2c1P(=S)(N1CCCCC1)N1CCCCC1,11.7% (inactive)
14,CCOC(=O)c1c(-c2ccccc2)oc2ccc(OC(=O)N(C)C)cc12,55% (active)
15,CCN1c2nc3c(C)cccn3c(=O)c2CC2(C(=O)N(C)C(=O)N(C)C2=O)C1C (stereo not given),-8.4% (inactive)
16,CC(C)(C)c1ccc(CN2C(=O)CN=C(c3ccccc3)c3ccccc32)cc1,18.9% (inactive)
17,CC(=O)c1ccc(OC(NC(=O)Cc2ccccc2)C(Cl)(Cl)Cl)cc1 (stereo not given),86.4% (active)
18,CCOC(=O)C1=C(C)OC(N)=C(C(=O)OC)C12C(=O)Nc1ccc(Br)cc12 (stereo not given),22% (inactive)
19,Cc1cccc(-n2c(C)nc3cc(C(=O)N4CCC5(CC4)OCCO5)ccc32)c1,13.7% (inactive)
20,CCCCCn1c(=O)c(C(=O)NCc2ccccn2)c(O)c2ccccc21,78.1% (active)
21,CC12CN3CC(C)(CN(C1)C3c1cccs1)C2 (stereo not given),-10.5% (inactive)
22,OC(CNC1CCCCC1)c1ccccc1 (stereo not given),28.7% (inactive)
23,CCc1nc2ccccc2c(=O)n1-c1cccc(OC)c1,-4% (inactive)

row,SMILES,inhibition
1,N[C@@H](Cc1c[nH]c2ccccc12)c1nnc(SCc2c(F)cccc2Cl)o1,70.3% (active)
2,CC(=C1C(=O)c2ccccc2C1=O)N1CCN(CCN=Cc2c(O)n(C)c(=O)n(C)c2=O)CC1,43.2% (inactive)
3,CSC1=NP(=S)(SC)N(C)c2nc3n(c21)CCC3 (stereo not given),9.2% (inactive)
4,CCN(CC)C(=O)c1ccc(NC(=O)c2cc(-n3cnnc3)ccc2Cl)cc1,32.9% (inactive)
5,O=C(c1cc2nc(-c3ccccc3)cc(-c3ccccc3)n2n1)N1CCC2(CC1)OCCO2,94.6% (active)
6,Cn1c(O)c(C=Nc2ccc3c(c2)CCC3)c(=O)n(C)c1=O,11.5% (inactive)
7,CCN(CC)P(=O)(Oc1cccc(C)c1)N(CC)CC,46.2% (inactive)
8,COc1ccc(-c2nc(CS(=O)CC(=O)N3CCC4(CC3)OCCO4)c(C)o2)cc1 (stereo not given),14.5% (inactive)
9,CC(C)c1ccc(O)c(CN2CCN(c3ccccc3)CC2)c1,19.1% (inactive)
10,O=C(O)C1CSC(c2cccnc2)N1 (stereo not given),-16.9% (inactive)
11,N#Cc1ccc(Cn2cc(C(=O)c3ccco3)c3ccccc32)cc1,77.3% (active)
12,CC(=NCc1ccc2c(c1)OCO2)c1c(O)[nH]c(=O)[nH]c1=O,-11.9% (inactive)
13,C[N+]12CN3CN(CN(C3)C1)C2,0.8% (inactive)
14,COC(=O)C(c1ccccc1)N1CCCCCC1 (stereo not given),5.8% (inactive)
15,NC(=O)Nc1cccc(C(F)(F)F)c1,-12.3% (inactive)
16,c1ccc2sc(C3CCCNC3)nc2c1 (stereo not given),-23% (inactive)
17,CCOc1ccc(CN(CCCl)CCCl)cc1C(=O)OC,97.3% (active)
18,CCC(=O)CC(c1ccc([N+](=O)[O-])cc1)c1c(O)c2ccccc2oc1=O (stereo not given),75.8% (active)
19,O=C(C1CC(=O)N(C2CCCC2)C1)N1CCC2(CC1)OCCO2 (stereo not given),9.5% (inactive)
20,Fc1cccc(F)c1CN1CCN(Cc2c(F)cccc2F)CC1,7.2% (inactive)
21,CCOC(=O)c1c(C)c(C(=O)N2CCC3(CC2)OCCO3)c(C)n1CC,31.2% (inactive)
22,COc1cc(Cn2c(N)c(C(=O)NCc3ccco3)c3nc4ccccc4nc32)cc(OC)c1OC,100% (active)
23,C/C(CCc1c[nH]c2ccccc12)=N\O,-21.6% (inactive)

row,SMILES,inhibition
1,O=c1c2ccccc2nc(-c2ccc(Cl)cc2Cl)n1-c1ccncc1,17.2% (inactive)
2,CCc1cccc2c(C#N)cn(CC(=O)N3CCOCC3)c12,37.3% (inactive)
3,CC(=NC1CCN(Cc2ccccc2)CC1)c1c(O)n(C)c(=O)n(C)c1=O,17.4% (inactive)
4,Cc1ccc(C)c(NC2=NCCCS2)c1,-2.6% (inactive)
5,Cn1c(O)c(C=NCCCC(=O)O)c(=O)n(C)c1=O,-3.8% (inactive)
6,O=C(CN1CCCCC1)Nc1ccc(Br)cc1C(=O)c1ccccc1Cl,8.7% (inactive)
7,C=Cn1ccnc1P(=S)(c1cc(N(CC)CC)ns1)c1nccn1C=C,12.6% (inactive)
8,CNC(=O)N(C)c1nnc(C(C)(C)C)s1,-22.2% (inactive)
9,CNP1(NC)=Nc2nn(-c3ccccc3)c(N)c2C(c2ccccc2)=N1,-4% (inactive)
10,CCOC(=O)C1CN(C)CCC1=O (stereo not given),1.1% (inactive)
11,CC[N+](CC)(CC)CCCCCCCCCC[N+](CC)(CC)CC,-4.4% (inactive)
12,CCOP(=S)(OCC)SCOC(=O)NCC(=O)OC,71.1% (active)
13,COc1ccc(C(=O)C2CN(C)CC2C(=O)c2ccc(OC)cc2)cc1 (stereo not given),12.4% (inactive)
14,COc1ccccc1N=C1SCCCN1C,-3.6% (inactive)
15,CCCC(C)n1[nH]c(=O)c2c1NC(=O)CSC2c1ccc(OC)c(OC)c1 (stereo not given),1.7% (inactive)
16,CCC(=NCCc1ccccc1)c1c(O)n(C2CCCCC2)c(=O)[nH]c1=O,68.4% (active)
17,O=C(c1cc(S(=O)(=O)N2CCOCC2)ccc1F)N1CCC2(CC1)OCCO2,-0.4% (inactive)
18,CCC/C(=N\O)c1c[nH]c2ccccc12,10.1% (inactive)
19,CCOC(=O)C(O)(c1ccc(NC(=O)c2ccco2)c(OC)c1)C(F)(F)F (stereo not given),71.4% (active)
20,Cc1cccc(N2C(=O)NC(=O)/C(=C\c3cnn(-c4ccccc4)c3)C2=O)c1,-9.5% (inactive)
21,COC(=O)N(c1ccc(OC)cc1)P1(=S)OCCC(C)O1 (stereo not given),12.9% (inactive)
22,Cc1ccc2c(c1)C1CN(C)CCC1N2C(=O)Cn1nnc(-c2ccccc2F)n1 (stereo not given),4.5% (inactive)
23,CC(C)c1ccc(OCC(=O)N2CCN(C)CC2)c(Br)c1,-1.3% (inactive)

row,SMILES,inhibition
1,c1cncc(CNC2=NCCC2)c1,-10.2% (inactive)
2,O=C(CCN1CCCCC1)NCC(=O)Nc1ccc(Br)cc1C(=O)c1ccccc1,-14.9% (inactive)
3,COC(=O)CN1C(=O)C2(C(C(=O)OC)=C(N)Oc3ccccc32)C2=C1CC(C)(C)CC2=O (stereo not given),38.6% (inactive)
4,COc1ccc(CN2CCN(c3ccccc3F)CC2)c(OC)c1,60.9% (active)
5,CCOC(=O)C(O)(c1ccc(N)c(OC)c1)C(F)(F)F (stereo not given),25.7% (inactive)
6,CN(C)C(=O)NC(O)C(Cl)(Cl)Cl (stereo not given),74.8% (active)
7,CCCCn1c(O)c(C(CC)=NCc2ccco2)c(=O)[nH]c1=O,56.4% (active)
8,O=C1/C(=C\c2ccc3c(c2)OCO3)N2CCC1CC2,22.5% (inactive)
9,CCN1CCN(C(=O)Cc2coc3cc(C)cc(C)c23)CC1,-3.2% (inactive)
10,O=c1c2ccccc2nc(-c2ccco2)n1-c1ccc(Br)cn1,-4.8% (inactive)
11,CC(=O)N1CN2CN(C(C)=O)CC(C(=O)c3ccc(Br)cc3)(C2)C1,-14.6% (inactive)
12,CC(=O)c1c(O)n(C2CCCCCC2)c(=O)[nH]c1=O,82.9% (active)
13,COc1ccc(CCn2c(O)c(C=NCCCn3ccnc3)c(=O)[nH]c2=O)cc1OC,61.3% (active)
14,COc1ccc(S(=O)(=O)NCc2ccc(C(=O)N3CCC4(CC3)OCCO4)cc2)cc1,4.3% (inactive)
15,CCOC(=O)CC1=C(C(=O)OCC)C2(C(=O)N1)C(C(=O)OC)=C(N)Oc1ccccc12 (stereo not given),20.6% (inactive)
16,Cc1ccc(Cn2nnnc2CN2CCC(n3nnc4ccccc43)CC2)cc1,93.4% (active)
17,COc1ccccc1-n1c(O)c(C=NC2CC2)c(=O)[nH]c1=O,-3.5% (inactive)
18,Fc1ccc(N2CCN(Cc3ccc4c(c3)OCO4)CC2)cc1,14.2% (inactive)
19,CCOc1ccc(C2SCC(=O)Nc3c2c(C)nn3C2CCOC(C)(C)C2)cc1 (stereo not given),7.4% (inactive)
20,CCNc1nc2[nH]c(=O)c3c(c2s1)OC(N)=C(C#N)C3c1cccs1 (stereo not given),-5.9% (inactive)
21,CC(=NCC1CCCO1)c1c(O)n(-c2ccccc2)c(=O)[nH]c1=O (stereo not given),27.9% (inactive)
22,CN1CCC(N(C)Cc2cccnc2)CC1,-6.3% (inactive)
23,C=CCN1C(=O)C2(C(C(=O)OCC)=C(N)Oc3c2c(=O)oc2ccccc32)c2ccccc21 (stereo not given),88.5% (active)

row,SMILES,inhibition
1,c1ccc(C2NCc3ccccc3-n3cccc32)cc1 (stereo not given),19.1% (inactive)
2,CCN(CC)CCOC(=O)c1cc2cc(COC)ccc2o1,-1.3% (inactive)
3,CN1C2C=C(N(C(=O)c3ccc(Cl)cc3)c3ccccc3)CC1CC2 (stereo not given),6.8% (inactive)
4,O=C(COc1ccc2ccccc2c1)N1CCN(Cc2ccncc2)CC1,90.5% (active)
5,CN1CCN(Cc2ccccc2C(F)(F)F)CC1,0.4% (inactive)
6,Cc1cc(N2C(=O)C3CCCN3C2c2ccc(Cl)c(Cl)c2)no1 (stereo not given),41.4% (inactive)
7,COc1ccccc1N1CCN(C(CNC(=O)Oc2ccccc2)c2cccnc2)CC1 (stereo not given),44.1% (inactive)
8,Cc1cc(C)cc(NC(=S)NC2CC3CCCC(C2)N3Cc2cccs2)c1 (stereo not given),8.1% (inactive)
9,Cc1nc2nc(C)c(CCC(=O)N3CCC4(CC3)OCCO4)c(C)n2n1,3.8% (inactive)
10,CC(=O)NC(=O)NC(C)Cc1ccccc1 (stereo not given),-12.4% (inactive)
11,COc1ccc(C2NCc3ccc4c(c3-n3cccc32)OCO4)cc1OC (stereo not given),10.3% (inactive)
12,CN1CCN(C(=O)COc2ccc(C(C)(C)C)cc2Br)CC1,-18% (inactive)
13,CCOC(=O)C1SC2(C(F)(F)C(F)F)CC1(O)c1c(c(OC)c3occc3c1OC)O2 (stereo not given),87% (active)
14,CC(=O)Nc1ccccc1C(=O)OCC(=O)c1cccc2ccccc12,80.7% (active)
15,CCCCCCN=C(CC)c1c(O)n(CCCC)c(=O)[nH]c1=O,93.6% (active)
16,CN1CCN(Cc2ccc(OC(F)(F)F)cc2)CC1,3.1% (inactive)
17,O=C1NC(=O)C(C/C=C/c2ccccc2)C(=O)N1,-3% (inactive)
18,O=C(CSC1c2ccccc2-c2ccccc21)N/N=C/c1ccccc1,21.3% (inactive)
19,Nc1ccc(C(=O)N/N=C2/CN3CCC2CC3)cc1,8% (inactive)
20,O=C(c1cc(-c2ccncc2)nc2ccccc12)N1CCC2(CC1)OCCO2,41.9% (inactive)
21,COc1ccccc1CN1CCN(C(=O)Cc2ccccc2)CC1,31.5% (inactive)
22,Cc1ccc(N(C)C(=O)Oc2cccc3ccc(C)nc23)cc1,36.4% (inactive)
23,CC1(C)C(c2ccccc2)=NC(c2cccnc2)=[N+]1[O-],38.2% (inactive)
